Assay results published in PubChem BioAssay (Tox21).
Inconclusive results are not listed. Active and inactive are the calls of the source. Unless noted, calls come from the whole dose curve; as a rule, active = well fitted curve in the direction sought with a large enough effect in the repeat runs; inconclusive = weak or mixed curves; inactive = no such curve, though single readings can be large; an effect the other way counts as inactive or inconclusive.

What was measured:
[1] = qHTS assay to identify small molecule antagonists of the vitamin D receptor (VDR) signaling pathway - cell viability counter screen (AID 743225); note: nearly all actives have a fitted effect of over 50% in size
Procedure, shortened: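 Cytotoxicity toward the VDR-bla HEK 293T line was scored by ATP-based CellTiter-Glo luminescence, read in the wells already used for the beta-lactamase readout after 16 h compound treatment under 3 nM 1-alpha,25-dihydroxyvitamin D3 stimulation.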

[2] = qHTS assay to identify small molecule agonists of the NFkB signaling pathway (AID 1159509; active = well fitted curve in the direction sought with a large enough effect in the signal ratio in the repeat runs, not every such curve was filed as active; the % refers to the signal ratio; note: series mostly up to about 61 µM)
Procedure, shortened: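 Agonist activity was read as beta-lactamase-driven FRET change (460 and 530 nm emission, 405 nm excitation) following 1.5 hr substrate loading at room temperature. Beforehand, ME-180 NFkB-bla reporter cells were treated with compounds for 5 hr at 37 C.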

[3] = qHTS assay to identify small molecule agonists of the NFkB signaling pathway - cell viability counter screen (AID 1159515; calls by dose curve; note: series mostly up to about 61 µM; nearly all actives have a fitted effect of over 55% in size)
Procedure, shortened: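 Parallel cytotoxicity counter screen in ME-180 cells carrying an NFkB-response-element beta-lactamase reporter, 2,000 cells/well. Compound exposure lasted 5 hr at 37 C, 5% CO2. Cell viability was quantified by CellTiter-Glo luminescence.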

[4] = qHTS assay to identify small molecule agonists of the endoplasmic reticulum stress response signaling pathway (AID 1159516; active = well fitted activation curve with a large enough effect in the signal ratio in the repeat runs, not every such curve was filed as active; the % refers to the signal ratio)
Procedure, shortened: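 Using a HeLa line with an ESRE-driven beta-lactamase gene, agonist activity was measured by FRET substrate fluorescence (460 and 530 nm emission) after cells were treated with compounds for 5 hr at 37 C and 5% CO2.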

[5] = qHTS assay to identify small molecule agonists of the endoplasmic reticulum stress response signaling pathway - cell viability counter screen (AID 1159517; calls by dose curve;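 note: HeLa cells carrying an ER stress response element beta-lactamase reporter; series mostly up to about 61 µM; nearly all actives have a fitted effect of over 50% in size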)
Procedure, shortened: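 Cpd-treated ESRE-bla HeLa (5 hr, 37 C) → LiveBLAzer 2 hr RT → CellTiter-Glo 30 min RT → luminescence.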

[6] = qHTS assay to identify small molecule antagonists of the retinoid-related orphan receptor gamma (ROR-gamma) signaling pathway - cell viability counter screen (AID 1159520); note: nearly all actives have a fitted effect of over 50% in size
Procedure, shortened: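 Tet-on ROR gamma CHO cells (1,000/well) were plated 4 hr, given compounds in DMSO for 2 hr at 37 C, then induced with 1 uM final doxycycline for 16 hr. Viability was read as ATP by CellTiter-Glo luminescence after 30 min.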

[7] = target: Nuclear receptor ROR-gamma (Homo sapiens) (UniProt P51449); assay: qHTS assay to identify small molecule antagonists of the retinoid-related orphan receptor gamma (ROR-gamma) signaling pathway (AID 1159521;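 note: CHO cells with doxycycline inducible ROR-gamma driving an RORE luciferase reporter; top concentration of the series differs between compounds; nearly all actives have a fitted effect of over 50% in size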)
Procedure, shortened: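 Readout: ONE-Glo luciferase luminescence, 30 min at room temperature. System: Tet-on RORγ CHO, RORE-LUC. Sequence: compound 2 h, doxycycline 1 uM final, 16 h at 37 C.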

[8] = qHTS assay to identify small molecule agonists of the AP-1 signaling pathway (AID 1159526; calls by dose curve)
[9] = target: Retinoic acid receptor RXR-alpha (Homo sapiens) (UniProt P19793); assay: qHTS assay to identify small molecule agonists of the RXR signaling pathway (AID 1159527; calls by dose curve; note: nearly all actives have a fitted effect of over 35% in size)
Sequence of Retinoic acid receptor RXR-alpha (Homo sapiens) (P19793 whole entry, looked up): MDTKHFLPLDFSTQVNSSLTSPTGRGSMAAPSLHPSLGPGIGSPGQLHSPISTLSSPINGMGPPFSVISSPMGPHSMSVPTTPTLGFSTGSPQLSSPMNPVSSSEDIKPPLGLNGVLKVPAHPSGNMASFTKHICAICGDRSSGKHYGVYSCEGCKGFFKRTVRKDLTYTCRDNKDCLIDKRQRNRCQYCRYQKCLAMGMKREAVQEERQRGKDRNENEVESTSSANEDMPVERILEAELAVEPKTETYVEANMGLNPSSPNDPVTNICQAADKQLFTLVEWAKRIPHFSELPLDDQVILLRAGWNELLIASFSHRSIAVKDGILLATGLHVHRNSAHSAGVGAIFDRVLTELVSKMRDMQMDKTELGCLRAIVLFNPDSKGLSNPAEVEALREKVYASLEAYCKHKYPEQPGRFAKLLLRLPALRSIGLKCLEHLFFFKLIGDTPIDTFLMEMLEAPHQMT
Procedure, shortened: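 Reporter activation is measured as beta-lactamase activity via FRET substrate cleavage (emission 460/530 nm) in HEK 293T cells expressing an RXR-alpha-driven bla construct, following 16 hr compound exposure at 37 C.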

[10] = qHTS assay to identify small molecule agonists of the RXR signaling pathway - cell viability counter screen (AID 1159529)
Procedure, shortened: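 Tox21 10K compounds were tested for cytotoxicity against GeneBLAzer RXR-alpha HEK 293T cells grown in 2% charcoal-stripped FBS. Exposure lasted 16 hr at 37 C, 5% CO2; viability read by CellTiter-Glo luminescence.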

[11] = qHTS assay to identify small molecule antagonists of the retinoid acid receptor (RAR) signaling pathway - cell viability counter screen (AID 1159551); note: nearly all actives have a fitted effect of over 35% in size
Procedure, shortened: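 ATP-based viability, C3RL4 cells, 6 h at 37 C with 1 uM final retinol co-added after compound; luminescence read 30 min post CellTiter-Glo, RT.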

[12] = qHTS assay to identify small molecule antagonists of the estrogen related receptor (ERR) signaling pathway from Tox21 library - cell viability counter screen (AID 1224834); note: nearly all actives have a fitted effect of over 30% in size
Procedure, shortened: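 Compounds in DMSO were pinned onto ERR cells that had been incubated for 6 h, and the plates were held at 37 C for 17.5 h. CellTiter-Fluor reagent was then added and fluorescence was measured after 30 min.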

[13] = qHTS assay to identify small molecule agonists of the vitamin D receptor (VDR) signaling pathway - cell viability counter screen (AID 743224)
Procedure, shortened: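 Compounds were pin-transferred onto VDR-bla cells plated 4 h earlier; following 16 h incubation at 37C, cell viability was quantified by CellTiter-Glo luminescence after 30 min at room temperature.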

[14] = qHTS assay to identify small molecule agonists of the AP-1 signaling pathway - cell viability counter screen (AID 1159525; calls by dose curve; note: nearly all actives have a fitted effect of over 55% in size)
Procedure, shortened: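 Each titration point was normalised to DMSO and tetra n-octyl ammonium bromide controls. The read was Cell Titer Glo luminescence after 30 min at RT, following 5 h compound exposure of ME-180 AP-1-bla cells at 37 °C.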

[15] = qHTS assay to identify small molecule agonists of the retinoic acid receptor (RAR) signaling pathway (AID 1159553)
Procedure, shortened: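 Quantitative high-throughput format: the Tox21 10K library was tested on C3RL4 RARE-luciferase cells for 6 hr at 37 C and 5% CO2, with luminescence measured after a 30 min room-temperature reagent step.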

[16] = qHTS assay to identify small molecule antagonists of the estrogen related receptor (ERR) signaling pathway - cell viability counter screen (AID 1224818);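 note: series mostly up to about 46 µM; viability measured after 17.5 h of compound exposure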
Procedure, shortened: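 Quantitative high-throughput viability counter screen in ERR cells. Compounds (DMSO) incubated 17.5 h at 37 C; read-out was CellTiter-Fluor fluorescence.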

[17] = qHTS assay to identify small molecule antagonists of the retinoic acid receptor (RAR) signaling pathway (AID 1159552; note: nearly all actives have a fitted effect of over 50% in size)
Procedure, shortened: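 Overnight-plated C3RL4 reporter cells get compound, then retinol to 1 uM final; plates sit 6 hr at 37 C, 5% CO2. A luciferase reagent is added and light output recorded after 30 min at room temperature.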

Measured: Potency

COC(=O)CCCCCCCC(=O)OC
inactive: [1] | [2] | [3] | [4] | [5] | [6] | [7] | [8] | [9] | [10] | [11] | [12]

CC(=O)/C=C/C1C(C)=CCC(C)C1(C)C (centres undefined)
inactive: [13] | [1] | [2] | [3] | [4] | [5] | [6] | [7] | [14] | [8] | [10] | [11] | [12]

COP(=O)(OC)OC(c1ccc(Cl)cc1)P(=O)(OC)OC (centres undefined)
inactive: [13] | [1] | [2] | [3] | [4] | [5] | [6] | [7] | [8] | [9] | [10] | [11] | [12]

FC(F)(F)c1ccccc1-n1ccnc1
inactive: [13] | [1] | [2] | [3] | [4] | [5] | [6] | [7] | [8] | [9] | [10] | [11] | [15] | [16] | [12]

CC(C)CCCC(C)(C)O
inactive: [13] | [1] | [2] | [3] | [4] | [5] | [6] | [7] | [14] | [8] | [10] | [11] | [12]

CC(C)CC(=O)O
inactive: [13] | [1] | [2] | [3] | [4] | [5] | [6] | [7] | [14] | [8] | [10] | [11] | [15]

COc1ccc(OC)c(Cl)c1
inactive: [13] | [1] | [2] | [3] | [4] | [5] | [6] | [7] | [8] | [9] | [10] | [11] | [17] | [12]

Cc1ccsc1/C=C/C1=NCCCN1C
inactive: [13] | [1] | [2] | [3] | [4] | [5] | [6] | [7] | [14] | [8] | [10] | [11] | [12]

CCCC/C=C\CCCCCCCCCC=O
inactive: [13] | [1] | [2] | [3] | [4] | [5] | [6] | [7] | [8] | [9] | [10] | [11] | [12]
